RBX1-CUL1 inh – blocks human RBX1-Cullin-1 di-ubiquitin formation. inhibition, % at 10 µM. 140,000 tested, 0.6% active. in vitro K48 di-Ub FRET, acceptor:donor ratio, 45 min. AID 1347404. P62877+Q13616; in the data active = inhibition above about 25%
Target sequence (P62877 whole entry, looked up): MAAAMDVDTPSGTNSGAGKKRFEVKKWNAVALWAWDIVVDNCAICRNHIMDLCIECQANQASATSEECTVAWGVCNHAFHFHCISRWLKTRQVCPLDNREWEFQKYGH
Target sequence (Q13616 whole entry, looked up): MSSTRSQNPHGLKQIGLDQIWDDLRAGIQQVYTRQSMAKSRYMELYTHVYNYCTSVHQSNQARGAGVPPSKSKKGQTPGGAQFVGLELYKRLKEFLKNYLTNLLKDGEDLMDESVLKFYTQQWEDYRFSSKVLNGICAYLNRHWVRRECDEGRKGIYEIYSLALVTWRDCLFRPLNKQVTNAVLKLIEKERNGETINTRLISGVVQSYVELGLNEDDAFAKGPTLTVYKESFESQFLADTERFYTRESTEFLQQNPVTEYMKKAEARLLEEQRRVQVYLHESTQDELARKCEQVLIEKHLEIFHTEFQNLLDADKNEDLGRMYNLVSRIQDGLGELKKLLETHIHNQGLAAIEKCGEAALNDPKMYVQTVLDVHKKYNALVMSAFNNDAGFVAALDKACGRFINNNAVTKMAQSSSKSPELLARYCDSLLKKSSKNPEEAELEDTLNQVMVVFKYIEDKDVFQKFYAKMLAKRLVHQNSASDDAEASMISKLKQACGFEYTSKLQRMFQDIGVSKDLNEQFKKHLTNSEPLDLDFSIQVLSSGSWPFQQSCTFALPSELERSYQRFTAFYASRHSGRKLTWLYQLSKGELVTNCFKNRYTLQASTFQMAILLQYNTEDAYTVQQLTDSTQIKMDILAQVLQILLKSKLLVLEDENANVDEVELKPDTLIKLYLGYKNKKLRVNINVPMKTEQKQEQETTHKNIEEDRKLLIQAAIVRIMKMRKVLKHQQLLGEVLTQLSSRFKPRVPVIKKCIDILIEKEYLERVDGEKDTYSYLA
Starred values were filed as active, the others as inactive. The entries come from a sample that favours hits as a whole.

SMILES	RBX1-CUL1 inh
Nc1cccc2c1C(=O)N(c1cccc(F)c1)C2=O	-1.4
Cc1cc(C(=O)O)ccc1-c1ccc(/C=C2/SC(=O)N(C(C)C)C2=O)o1	63.9*
CC(C)(O)C(=O)/C=C/c1ccccc1	13.0
COc1ccc(C2CC(=O)C3C(=Nc4ccccc4NC3c3ccc(OC(C)=O)c(OC)c3)C2)cc1OC (stereo not given)	-1.3
O=C(O)CCNc1nc(-c2ccccc2)nc2ccccc12	3.0
COc1cc(/C=c2/sc3n(c2=O)C(c2ccccc2Cl)C2=C(N=3)c3ccccc3CC2)ccc1OCc1ccc2c(c1)OCO2 (stereo not given)	-1.2
C=C(C)Cn1c(SCC(=O)Nc2cc(C)ccc2OC)nc2sc3c(c2c1=O)CCC3	-4.3
Cc1cc(/C=C2\C(=O)NC(=S)N(c3ccc(Cl)cc3)C2=O)c(C)n1-c1ccc(Cl)c(Cl)c1	-6.4
Cc1cc(C(F)(F)F)nn1CC(=O)N1N=C2/C(=C/c3ccc4c(c3)OCO4)CCCC2C1c1ccc2c(c1)OCO2 (stereo not given)	-7.0
Cc1cccc(-n2c(-c3ccccc3)cn3c4c(=O)[nH]c(=O)n(C)c4nc23)c1	8.3
Nc1cc(S(=O)(=O)O)c(N)c2ccc(S(=O)(=O)O)cc12	100.8*
Cc1cc(OCCOc2ccccc2/C=C2\C(=O)NN(c3ccccc3)C2=O)ccc1Cl	7.5
CN(Cc1cccnc1)C(=O)c1cn(Cc2ccc(F)cc2Cl)nn1	-4.2
CN(CCc1cnn(C)c1)C(=O)CC1(c2cccc(F)c2)CC(=O)N(Cc2cccnc2)C1=O (stereo not given)	4.6
COc1ccc(C2C3=C(N=c4s/c(=C/c5ccc(O)c([N+](=O)[O-])c5)c(=O)n42)c2ccccc2CC3)cc1 (stereo not given)	43.6*
N=C(N)SCC1=NC(=O)NC(=O)C1	26.3*
O=C(CSc1nc2scc(-c3ccco3)c2c(=O)n1-c1ccccc1)Nc1ccc2c(c1)OCCO2	3.0
Cc1cccc2oc3ccccc3c(=O)c12	0.0
O=C(C=C1SCCS1)/C=C/c1ccco1	5.4
COC(=O)c1c(NC(=O)CCCOc2ccc(C)cc2)sc2c1CCCC2	1.2
CCOC(=O)COc1ccc(C2C3=C(N=C(C)C2C(=O)OC)c2ccccc2C3=O)cc1Cl (stereo not given)	1.9
CCS(=O)(=O)c1ncc(CN2CCC(O)CC2)n1CCCc1ccccc1	3.5
O=C(O)C#CC12CC3CC(CC(C3)C1)C2	-0.1
CN(C)S(=O)(=O)c1ccc2c(c1)N(CC(=O)NCc1ccccc1)C(=O)C1CCCCN21 (stereo not given)	3.6
Cc1ccc(NC(=O)CCC2CCCC2)cc1	-5.4
SMILES	RBX1-CUL1 inh
Cc1ccc(C(=O)Nc2cccc(C(=O)O)c2)cc1S(=O)(=O)N1CCCC1	4.6
CC(C)(C)C(=O)Oc1ccc2c(=O)c(Oc3ccc4ccccc4c3)coc2c1	-1.7
Cc1ccccc1NC(=O)CN1C(=O)S/C(=C\c2ccc(-c3cccc(C(=O)O)c3C)o2)C1=O	11.5
COc1ccc(/C=C2\C(=O)NN(c3ccc(Br)cc3)C2=O)cc1Br	20.0
CSc1nsc(SCSc2nc(SC)ns2)n1	36.1*
COc1ccc(-c2csc3nc(SCc4ccccc4)[nH]c(=O)c23)cc1	-13.4
CC(C)C(C(=O)O)N1C(=O)/C(=C\c2ccco2)SC1=S (stereo not given)	101.9*
COc1ccc(C2C3=C(N=c4s/c(=C/c5cccc(OC)c5O)c(=O)n42)c2ccccc2CC3)cc1 (stereo not given)	-8.8
CCN(Cc1ccncc1)C1CCCN(Cc2ccco2)C1 (stereo not given)	5.9
CCc1ccc(-c2csc(C(C#N)C=Nc3cccc4ccccc34)n2)cc1 (stereo not given)	-6.8
Cc1cccc(-c2nc3cc(NC(=O)c4ccc(OCC(C)C)cc4)ccc3o2)c1	0.5
O=C(c1cccs1)N1CCN(S(=O)(=O)c2ccc(Cl)s2)CC1	4.1
Cn1nccc1C(=O)NC(C)(C)CC(C)(C)C	1.4
Cn1c(=O)c2c(ncn2CC(=O)NCc2ccc(S(N)(=O)=O)cc2)n(C)c1=O	8.7
O=C1OC2(CCCCC2)OC(=O)C1=Cc1ccc(Nc2ccc(F)cc2)o1	4.0
O=C1NC(=S)N(c2cccc(Br)c2)C(=O)/C1=C/c1ccccc1O	-7.8
COc1ccc(C)cc1NC(=O)CCc1c(C)nn(-c2ccc(N3CCCCC3)nn2)c1C	-15.2
COc1cc(OC)c([N+](=O)[O-])cc1/C=C1\C(=O)NC(=S)N(C)C1=O	-7.0
CCOC(=O)C(=O)NC12CC3CC(CC(C3)C1)C2	2.0
Cn1c(=O)n(C)c2cc(S(=O)(=O)N3CCOCC3)c(Cl)cc21	11.2
O=C(Nc1cccc(C(F)(F)F)c1)c1cc2n(n1)C(C(F)(F)F)CC(c1ccc(Br)cc1)N2 (stereo not given)	8.1
CCc1ccc(/C=C2\C(=O)NN(c3ccc(I)cc3)C2=O)cc1	16.5
CC(/C=C1\SC(=S)N(NC(=O)c2cccc(O)c2)C1=O)=C\c1ccccc1	-4.6
O=C1c2ccccc2C(=O)N1CN1CCCCCC1	3.7
COc1ccc(-c2noc(CSc3nnc(-c4ccncc4)n3-c3ccccc3)n2)cc1	-6.6
SMILES	RBX1-CUL1 inh
O[C@H]1[C@H](N2CCc3[nH]c4ccccc4c3C2)c2ccccc2C12CCNCC2	0.1
Cn1c(-c2ccccc2)c[n+]2ccc3ccccc3c12	8.4
O=C1C(=O)N(CNc2ccccc2Cl)c2ccccc21	-9.0
Cc1cc(C)n(-c2nc3ccccc3nc2Nc2cccc(C(F)(F)F)c2)n1	-2.4
Cc1c(CC(=O)N2CC[C@H](O)C2)c2c(n1CC(C)C)CC(C)(C)CC2=O	4.8
O=C1SC(SCc2ccccc2Cl)=N/C1=C\c1ccco1	-4.6
CCCN1C(=O)/C(=C\c2ccc(-c3cc(C(=O)O)ccc3C)o2)C(=O)N(c2ccccc2)C1=S	45.1*
CS(=O)(=O)c1ccccc1C(=O)O	4.1
O=C(CCN1CCCO1)N1CCCC(CO)(CCCc2ccccc2)C1 (stereo not given)	-1.9
S=c1[nH]nc(-c2ccccc2)n1/N=C/c1cc(Br)c(I)o1	-6.3
Cc1ccc(CSc2nnc(N3C(=O)C(=O)C(C(=O)c4cc5ccccc5o4)C3c3ccc(OCc4ccccc4)cc3)s2)cc1 (stereo not given)	46.8*
COc1ccccc1CNC(=O)Cn1c(=O)oc2cc(S(=O)(=O)N3CCCC3)ccc21	11.8
O=c1/c(=C\c2cc(Cl)cc(Cl)c2O)sc2n1C(c1ccc(Cl)cc1Cl)C1=C(N=2)c2ccccc2CC1 (stereo not given)	34.7*
CCCCCCN1C(=O)/C(=C/c2cc(OC)c(OC)c(OC)c2)N(C)C1=S	3.3
COc1cc(/C=C2\SC(=Nc3ccccc3Cl)NC2=O)ccc1OCC(=O)O	5.1
CCOC(=O)c1nnn2c1nc(Cl)c1ccccc12	79.0*
NN1C(=O)/C(=C/c2ccc(O)c(Br)c2)SC1=S	50.1*
N#CC1C=C(C(=O)O)C(=O)N=C1SCc1ccccc1Cl (stereo not given)	73.1*
Cn1c2ccccc2c2cc(/C=C/c3nc4ccccc4s3)ccc21	0.2
